Experimental data published in PubChem BioAssay (NCI).
Values joined by “and” are separate entries in the source; they are usually repeats but may differ in a detail not shown here. Equal values may be shown once. This is part of a sample that, as a whole, favours compounds with a hit. Of some 83,000 tested, about 20% had one in any assay.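 Values shown are percent growth following 48 h exposure of cells in 96-well plates to a single concentration of compound; below 10 was considered active.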 Active and inactive are the calls of the source.

These molecules were tested on MDA-MB-468 breast (assay: NCI-60 one-dose screen, 48 h (100 = growth as untreated, 0 = no growth, -100 = all killed)). Conditions: 10 µM unless noted.

| SMILES | growth |
| --- | --- |
| CCCCCCCCCCCCCCCc1cc(O)ccc1N | 70.1% (inactive) and 6.15% (active) |
| CCc1nc2cc(/C=C/C(=O)NO)ccc2c(=O)n1CCc1ccc(F)cc1 | -11.6% (active) |
| COc1ccc(Oc2[nH]n(C3=Nc4ccccc4Sc4ccccc43)c(=O)c2C#N)cc1 | 98.5% (inactive) |
| C[C@@H]1CC[C@H]2[C@@H](C)C(O)O[C@@H]3O[C@]4(C)CC[C@@H]1[C@]32OO4 (some centres undefined) | 27.7% (inactive) |
| COc1ccc2c(c1)c(-c1nc(-c3c[nH]c4c(Cl)nccc34)cs1)cn2C | -23% (active) |
| COc1cc(C(=O)Nc2cc(O)c(CC=C(C)C)c(O)c2)cc2c1O[C@]1(C)CC[C@@H](O)C(C)(C)[C@H]1C2 | 36.3% (inactive) |
| C/C(Cc1ccccc1)=N\O | 106% (inactive) |
| O=C(Nc1ccc(F)cc1)c1c(NC(=O)C(F)(F)F)sc2c1CCCCC2 | -17% (active) |
| O=C(O)CS(=O)c1ccc(Cl)cc1 (centres undefined) | 103% (inactive) |
| COc1c(N2CC3CCCNC3C2)c(F)cc2c(=O)c(C(=O)N/N=C/c3ccc4c(c3)OCO4)cn(C3CC3)c12 (centres undefined) | 63.1% (inactive) |
| CCCC(=O)NC(c1ccc2c(c1)OC(F)(F)O2)c1cc(C)c2cccnc2c1O (centres undefined) | -14.7% (active) |
| CCOC(=O)C(=Cc1ccc(Br)cc1)C(=O)OCC | -73.3% (active) |
| COc1c(B(O)O)cccc1-c1nc2ccc3[nH]ncc3c2c2c1CCC2 | 60% (inactive) |
| COc1cc(/C=C2\CN(C)C/C(=C\c3cc(CN4CCCCC4)c(O)c(OC)c3)C2=O)cc(CN2CCCCC2)c1O | 13% (inactive) |
